The term Inhibition denotes the change of the read-out against control, counted positive when it falls. Lower therefore signals a response near the control.

In this assay the test system is Plasmodium falciparum. Briefly: GSK_TCMDC: Inhibition of Plasmodium falciparum Dd2 in whole red blood cells, using parasite LDH activity as an index of growth. Test compounds present at 2uM. In kind it is functional.
Compound `COc1ccccc1Nc1nc(C)cc(NCc2ccc(-n3ccnc3)cc2)n1` registered an Inhibition of 10%.

Turning to `COc1ccc(C[C@H](N)C(=O)N[C@H]2[C@@H](O)[C@H](n3cnc4c(N(C)C)ncnc43)O[C@@H]2CO)cc1` [PUROMYCIN], the Inhibition is recorded as 100%.

Take `COc1ccc(NC(=O)Nc2ccc(-c3ccccc3)cc2)cc1Cn1cnc(N2CCCNCC2)cc1=O.O=C(O)C(F)(F)F`: the Inhibition was 38%.

Turning to `COc1ccc2nccc(NC(=O)N3CCC(NCCOc4cc(F)cc(F)c4)CC3)c2n1.O=C(O)C(=O)O`, the Inhibition amounted to 38%.

In turn, `N#Cc1cnc(Nc2ccc(Oc3ccccc3)cc2)nc1Nc1cccc(S(N)(=O)=O)c1` had an Inhibition of 86%.

The compound `CC(=O)c1c(Nc2c(C)cc(C)cc2C)oc(C)cc1=O` returned an Inhibition of 83%.

Consider `Cc1cccc2nc(-c3ccc(-c4ccc(CN5CCOCC5)cc4)cc3)[nH]c12.O=C(O)C(F)(F)F`, for which the Inhibition came out at 86%.

Compound `CC1c2cccc(O)c2CCN1CCc1ccc(Cl)c(Cl)c1.Cl` (stereo not given) gave an Inhibition of 99%.

As for `CO/C(=C\C=C\c1cc2cc(Cl)c(Cl)cc2[nH]1)C(=O)NCCCN(C)CCN(C)c1ccccc1`, the Inhibition was determined as 59%.

`O=C(Nc1ccc(-c2nc3ccccc3[nH]2)cc1)C1CCN(Cc2cccc(F)c2F)CC1` showed an Inhibition of 51%.

`NC1=NC(c2ccccc2)(c2ccccc2)C(=O)N1CCCCc1ccccc1.O=CO` yielded an Inhibition of 81%.

In the case of `O=C(/C=C/c1ccc(Cl)c(Cl)c1)NCCCCCN1CCC(NC(=O)Nc2cccc(C(F)(F)F)c2)CC1`, the Inhibition is reported as 11%.

Compound `Cc1cc2c3c(N)nc(N)nc3ccc2n1C(C)C` gave an Inhibition of 0%.

`CC(CCCCOCCc1ccccc1)NCC(O)c1cc(Cl)c(N)c(Cl)c1` (stereo not given) returned an Inhibition of 95%.

Compound `CCCC(=O)c1cnc2c(Oc3cc(Cl)ncn3)cccc2c1Nc1ccccc1C` yielded an Inhibition of 85%.

In turn, `CN(CCC1CCN(C(=O)/C=C/c2ccc(Cl)c(Cl)c2)CC1)C1CCC(c2c[nH]c3ccccc23)CC1` (stereo not given) registered an Inhibition of 9%.

Compound `Br.Oc1ccc(CCNCCCCCCNCCCc2ccc(Cl)cc2)cc1O` had an Inhibition of 3%.

On to `CCOC(=O)c1c(NC(=O)c2ccccc2)sc2c(O)c(CN(CC)CC)ccc12.Cl`, for which the Inhibition turned out to be 100%.

Consider `Cc1cc(Nc2ccc(C)c(C)c2)n2nc(C)nc2n1`, for which the Inhibition is on record as 45%.

`CCCc1cc(=O)[nH]c(-n2nc(C)cc2NC(=O)C(CC)c2ccccc2)n1` (stereo not given) gave an Inhibition of 63%.

The compound `CC(=NNC(S)=NCCc1ccccc1)c1ccccn1` came in with an Inhibition of 99%.

In the case of `COc1ccccc1-c1ccc2nnc(SCC(=O)Nc3ccc4c(c3)OCCO4)n2n1`, the Inhibition was 5%.

In turn, `Cl.NC(=O)c1cnc2cc(-c3ccoc3)ccc2c1Nc1ccc(NC(=O)Nc2ccccc2Cl)cc1` came in with an Inhibition of 76%.

For `COc1cc(OC)cc(-c2nc3ccc(OCCN(C)C)c(C#N)c3[nH]2)c1`, the Inhibition is 25%.

In turn, `CC1CN(CC(O)Cn2c3ccc(Br)cc3c3cc(Br)ccc32)CC(C)O1` (stereo not given) displayed an Inhibition of 100%.

Turning to `O=C(CN1CCC2(CCC1=O)CC(=O)c1ccccc1O2)NCCN1CCOCC1` (stereo not given), the Inhibition was 0%.

`COc1ccc2nccc([C@@H](O)CN3CCC(NC(=O)C(c4cc5ccccc5s4)N4CCN(c5ccccc5OC)CC4)CC3)c2c1` (stereo not given in full) gave an Inhibition of 88%.

In turn, `COc1ccc(Nc2nccc(NCC(O)c3cccc(C(F)(F)F)c3)n2)cc1` (stereo not given) had an Inhibition of 33%.

Compound `COc1ccc(-c2ccc(NC(=O)c3cccc(C#N)c3)cc2)cc1CN1CCNCC1.O=C(O)C(F)(F)F` displayed an Inhibition of 47%.

`CCCNCCc1ccc(NS(=O)(=O)c2cccc(-c3ccc(Cl)cc3)c2)cc1.Cl` showed an Inhibition of 36%.

`O=C(NC1CCCCN(Cc2ccccc2O)C1)c1cccc(Cl)c1.O=C(O)C(F)(F)F` (stereo not given) registered an Inhibition of 30%.

As to `O=C(NCc1ccccc1)c1ccc(C(=O)NCC2CNCCO2)cc1.O=C(O)C(F)(F)F` (stereo not given), the Inhibition is on record as 0%.

As to `CCCC(C)NC[C@@H](O)[C@H](Cc1ccccc1)NC(=O)c1cc(NCC)cc(N2CCCCS2(=O)=O)c1.Cl` (stereo not given in full), the Inhibition came out at 98%.

`O=S(=O)(Nc1ccc(CCN2CCCCC2CCN2CCCC2)cc1)c1ccc(-c2ccccc2)cc1` (stereo not given) showed an Inhibition of 18%.

The compound `COc1cccc(-c2cnc(N)c(-c3nc4cc(Cl)c(F)cc4[nH]3)c2)c1` had an Inhibition of 26%.

As for `N#Cc1ccccc1Sc1ccccc1C(=O)Nc1ccc2ccccc2n1`, the Inhibition came to 85%.

`Cc1ccccc1Nc1nc(NCCCO)c2ccccc2n1.Cl` had an Inhibition of 50%.

`CN(C)c1ccc(/C=C2\S/C(=N\c3ccccc3)N(c3ccccc3)C2=O)cc1[N+](=O)[O-]`: the Inhibition is recorded as 82%.

Consider `N#Cc1ccc(/C=C/C(=O)NCCCCCN2CCN(C(=O)Nc3ccc(Cl)c(C(F)(F)F)c3)CC2)cc1`, for which the Inhibition stood at 0%.

In the case of `COc1ccc2c(=O)ccn(CCN3CCC(NCc4ccc5c(n4)NC(=O)CS5)CC3)c2c1.Cl`, the Inhibition is reported as 99%.

The values above are taken from ChEMBL document CHEMBL1157539, “Thousands of chemical starting points for antimalarial lead identification” (Nature, 2010).
